An excerpt weighted towards active compounds, which were near 12% of everything screened.
LASV entry inh – Lassa virus entry inhibition; Lassa virus pseudotype entry inhibition, cell reporter; Potency, µM (titrated, usually from 37.9 µM), for inactives: at the highest dose activity change, negative = inhibition, most hits filed as inhibitors; 300,000 compounds, 1.2% hits; calls by dose curve; tested in HEK293 cells; also: potency is read from the fitted curve at half-maximal effect; % is scaled to controls: 0 for no effect and ±100 for the full control effect; nearly all actives have a fitted effect of over 50% in size
Shiga inhibitor – Shiga toxin inhibition. Vero cells, Shiga toxin protein synthesis inhibition reporter. inhibition, % at 38.7 µM. 290,000 compounds, 9.2% hits. AID 2315; in the data active = inhibition mostly above about 28%, no sharp cut-off; inactive = mostly below about 43%; also: 0% is about no effect
CHX counter – affects cycloheximide protein synthesis inhibition readout, counter-screen; cell reporter, cycloheximide protein synthesis inhibition counterscreen; max response, %; 300,000 compounds, 12% hits; in the data active = max response mostly above about 13%, no sharp cut-off; inactive = mostly below about 14%; also: read at 38.3 µM for the half of the compounds with a filed dose; 0% is about no effect
MARV entry inh – inhibitors of Marburg virus binding or cell entry | Potency, µM (doses to about 37.8 µM), without a hit: at the top dose activity change, negative = inhibition, usual class: inhibitors | 300,000 compounds, 1.8% hits | AID 540276 | Marburg virus pseudotyped entry inhibition, cell reporter; calls by dose curve; tested in HEK293 cells; also: potency is read from the fitted curve at half-maximal effect; % is scaled to controls: 0 for no effect and ±100 for the full control effect
* = called active by the depositor; u = inconclusive; x = no result shown; [ ] = another dose, or the depositor's remark.

SMILES	LASV entry inh	Shiga inhibitor	CHX counter	MARV entry inh
CC(Oc1ccc2c(c1)oc(=O)c1ccccc12)C(=O)NCCN1CCOCC1 (centres undefined)	0%[46.1 µM]	-4	-2	-9%[46.1 µM]
CC(=O)C1=C(c2cccc([N+](=O)[O-])c2)N(C(C)=O)n2c(C)nnc2S1	u	12	18*	u
Cc1ccc2nc(SCC(=O)c3ccccc3)nc(=O)n2c1	10µM*	x	x	u
CC[C@H](C)[C@H](NC(=O)[C@@H]1CCCN1C(=O)[C@H](Cc1cnc[nH]1)NC(=O)[C@@H](NC(=O)[C@H](Cc1ccc(O)cc1)NC(=O)[C@@H](NC(=O)[C@H](CCCN=C(N)N)NC(=O)CNC)C(C)C)[C@@H](C)CC)C(=O)O	x	-5	-11	x
Cc1ccc(CSCC(=O)NCc2ccc(F)cc2)cc1	-6%	-1	16	-18%
O=C(Nc1cnc2ccccc2c1)C1COc2ccccc2O1 (centres undefined)	u	80*	31*	-17%
c1ccc2sc(C3(N4CCCCC4)CCCCC3)cc2c1	u	x	x	7.1µM*
Cc1ccc(S(=O)(=O)NCC(=O)N2CCc3ccccc3C2)cc1	-2%[46.1 µM]	-7	1	-6%[46.1 µM]
O=C(Nc1ccc(Cl)cc1)OCc1cncs1	-33%	121*	60*	0%
COc1cc2ccccc2cc1C(=O)Nc1ccc(C)cc1	x	75	26*	x
O=C(N/N=C1\CC(c2ccccc2)Oc2ccccc21)c1ccccn1 (centres undefined)	-11%	51*	15*	-26%[46.1 µM]
O=C(CN1CCCCCC1)N/N=C/c1ccc(Cl)c(Cl)c1	14%	30	29*	1%
CCOc1ncccc1C(=O)Nc1ccc2c(c1)OCO2	x	9	9	15%[46.1 µM]
C[C@@H](C(=O)Nc1nc2ccc(F)cc2s1)N1C(=O)C2CC=CCC2C1=O (some centres undefined)	u	57	23*	6%[46.1 µM]
O=C1C2=C(C(=O)c3ccccc31)[C@H]1O[C@](c3ccsc3)(Cc3c1ccc1ccccc31)O2	x	x	x	15%[14.2 µM]
O=C(Nc1cc(Cl)cc(Cl)c1)c1ccc(F)c(S(=O)(=O)NC2CCCCC2)c1	-3%[46.1 µM]	x	x	x
COCC1CCCN(C(=O)c2cc(COc3cncc(Cl)c3)on2)C1 (centres undefined)	1%[46.1 µM]	101*	41*	21%[46.1 µM]
Cc1cccc2cc(C(c3nnnn3CC3CCCO3)N3CCCc4ccccc43)c(=O)[nH]c12 (centres undefined)	-8%	30	-3	u
CCOC(=O)/C(C#N)=C/c1cc2cc(C)c(C)cc2nc1Cl	-3%	0	3	-4%[46.1 µM]
COc1ccc(C2=C(C(C)=O)Sc3nnc(-c4ccccc4)n3N2C(C)=O)cc1	-9%[46.1 µM]	x	x	x
Cc1nnsc1S(=O)c1ccccc1Cl (centres undefined)	4%[46.1 µM]	-5	-4	-7%[46.1 µM]
Nc1c(NC(=O)CC[n+]2ccccc2)cccc1[N+](=O)[O-]	7%	96*	46*	2%
Cc1cc(C)nc(SCc2ccc(C(=O)N/N=C/c3cccc(O)c3O)cc2)n1	u	-60	17*	7.3µM*
O=C(COc1ccccc1Cl)Nc1ccc(N2CCCC2)cc1	x	53*	25*	x
Cc1ccc(CNC(=O)CCCn2c(=O)c3ccccc3n(Cc3ccccc3C)c2=O)cc1	-20%[46.1 µM]	x	x	23%[46.1 µM]
SMILES	LASV entry inh	Shiga inhibitor	CHX counter	MARV entry inh
CC(C)c1ccc(NC(=O)N2CCOCC2)cc1	x	62*	39*	x
COc1ccc(NC(=O)c2ccc(=O)oc2)cc1	-28%	13	2	-15%
CC(C)(C)OC(=O)N[C@@H](Cc1ccccc1)[C@H](O)c1ccco1	x	40	20*	x
CCOCCc1nn2c(=O)cc(COC(=O)CNC(=O)c3cccc(C)c3)nc2s1	2%[46.1 µM]	x	x	x
COc1ccc(C(=O)Nc2ccc(C(F)(F)F)n(C)c2=O)cc1	x	58*	19*	x
COC(=O)C1Cc2ccccc2CN1C(=O)CCl (centres undefined)	u	-10	13	7.1µM*
COc1ccc(C(=O)CNc2ccc3ccccc3c2)cc1	16%	79*	31*	1%[46.1 µM]
Cc1ccc(-c2noc(C3CCCN(C(=O)c4ccccc4Br)C3)n2)o1 (centres undefined)	u	71*	28*	u
COc1cccc(OCc2cc(C(=O)N3CCN(C)C(c4ccccc4)C3)no2)c1 (centres undefined)	x	77*	32*	x
Cc1cc(=O)oc2c3c(cc(OCC(=O)N[C@@H](CC(C)C)C(=O)O)c12)OC(C)(C)CC3	u	29	-3	-29%
CCC(CC)NC(=O)Nc1ccc(F)c(Cl)c1	0%	57	9	-2%
O=C(/C=C/Nc1cccc(C(F)(F)F)c1)C(F)(F)F	5%	33	7	1%
Clc1ccc(N=C2SCC3CCCCN23)cc1 (centres undefined)	-11%[46.1 µM]	77*	70*	-29%[46.1 µM]
Cc1cc([N+](=O)[O-])c2c(c1C)C1C=CCC1C(c1ccccn1)N2 (centres undefined)	x	8	0	x
COCCNC(=O)CSc1nc2cc3c(cc2c(=O)n1CCCC(=O)NCc1ccc2c(c1)OCO2)OCO3	-1%[46.1 µM]	x	x	x
CN1/C(=C\C(=O)c2cccnc2)Sc2ccccc21	27%	93*	42*	6%[46.1 µM]
CCC(=O)Nc1ccc(NC(=O)c2ccco2)c(OC)c1	u	67*	30*	17%
O=C(CNC(=O)c1ccco1)OCc1c(F)cccc1Cl	10%	8	20*	24%
Cc1c(C)c2c(OCC(=O)N[C@@H](C)C(=O)O)cc3c(c2oc1=O)CCC(C)(C)O3	-4%	-10	-6	8%
O=C(NCc1ccccc1)c1ccc2c(c1)N(Cc1ccccc1F)C(=O)c1ccccc1S2=O (centres undefined)	-5%[46.1 µM]	x	x	u
Cc1cc(C(=O)NCc2cccs2)ccc1[N+](=O)[O-]	21%	7	14*	10%
COc1ccc(OC)c(NC(=O)c2nc(-c3ccccc3)oc2C)c1	-8%	-17	1	-18%
COc1ccccc1N1CCN(C(=O)c2ccc(CS(=O)(=O)c3ccccc3OC)o2)CC1	1%	10	15*	6%
O=C1CC(N2CCN(c3nc4ccccc4s3)CC2)C(=O)N1Cc1cccs1 (centres undefined)	u	-1	12	u
COCCn1nnnc1C(c1cccs1)N1CCN(c2nc3ccccc3s2)CC1 (centres undefined)	-29%	-6	-1	u
SMILES	LASV entry inh	Shiga inhibitor	CHX counter	MARV entry inh
Cc1cc(=O)oc(C)c1C(=O)OCC(=O)c1ccc(Br)cc1	u	70*	24*	13%
O=C(Nc1cnc2ccccn2c1=O)c1ccc(Cl)cc1Cl	u	96*	44*	u
CN(C)S(=O)(=O)c1ccc(Cl)c(C(=O)NNC(=O)Cn2ccc(C(F)(F)F)n2)c1	6%	x	x	-18%
O=C(CCNS(=O)(=O)c1ccc2c(c1)CCCC(=O)N2)NCc1ccc(Cl)cc1	5%[46.1 µM]	x	x	x
COc1ccc(NC(=O)CCCSc2ccccc2)cc1	-9%[46.1 µM]	28	24*	6%[46.1 µM]
Cc1cc(C)cc(Oc2nc3c(C)cccn3c(=O)c2/C=C(\C#N)c2nc3ccccc3s2)c1	-1%[46.1 µM]	x	x	-3%[46.1 µM]
O=C(Nc1ccc(F)cc1)c1ccc2nc[nH]c2c1	x	46*	30*	x
COc1ccc(S(=O)(=O)N(CC(=O)N(C)Cc2ccccc2)c2ccc(Cl)cc2)cc1	u	x	x	-13%[46.1 µM]
CCCC(C(=O)NC(C)(C)C)N(C(=O)c1snc(C(N)=O)c1N)c1ccc2c(c1)OCCO2 (centres undefined)	-7%[46.1 µM]	114*	56*	u
CC1(C)NC(=O)N(CC(=O)Nc2nc(-c3ccc(F)cc3)cs2)C1=O	6%	38	15	3%
CCCCc1nc2c(c3c1C[C@H](C)OC3)CN(S(=O)(=O)c1ccccc1C(=O)OC)CC2	x	x	x	22%[14.2 µM]
Cc1ccc(C(=O)Cn2nnc3ccccc32)cc1[N+](=O)[O-]	x	94*	28*	x
COc1ccccc1Nc1nc(N2CCOCC2)nc(N2CCOCC2)n1	-9%[46.1 µM]	12	-11	4µM*

Screens (PubChem)
